The values below come from PubChem BioAssay.

The subject of assay [1] is Plasmodium falciparum Sir2 (PF13_0152, Sir2A). The experiment in a line: Plasmodium falciparum Sir2A binding compounds – biochemical, small-molecule microarray, 635 nm fluorescence, primary screen (AID 1098).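 Also: score merges spot fluorescence intensity with its signal-to-noise ratio.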 Conditions: fluorescence 635 nm, higher = more signal.
The nature of assay [2]: probe aDKK1 binding to arrayed compounds – biochemical, biotinylated probe, 635/667 nm fluorescence, primary screen (AID 1099).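 Also: score merges 667nm spot fluorescence with signal to noise across triplicate slides.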 To be noted: small-molecule microarray, higher = more signal.
Assay [3] is described as follows: probe aCHRDL2 binding to arrayed compounds – biochemical, biotinylated probe, 635/667 nm fluorescence, primary screen (AID 1100). To be noted: small-molecule microarray, higher = more signal.
The nature of assay [4]: change in splice reporter luminescence, either direction, cell-based, HEK293, spliceosome inhibition project, primary screen (AID 1101).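 Also: HEK293 cells carrying a splicing-competent luciferase reporter gene; test concentration not given here.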 To be noted: HEK293 splicing luciferase reporter, 24 h, higher = more signal, called active from +8 up or from −8 down. Background: A reporter such as luciferase makes a cellular process visible.
In assay [5] the target is Fibroblast growth factor 10 (Homo sapiens) (UniProt O15520). Briefly: compounds binding fibroblast growth factor 10 – biochemical, small-molecule microarray, 635 nm fluorescence, primary screen (AID 1102). Conditions: FGF10 binding, fluorescence 635 nm, higher = more signal.
In assay [6] the test system is glycogen synthase kinase-3 (GSK3A per assay name; protocol says GSK3B). Briefly: compounds binding glycogen synthase kinase-3 – biochemical, small-molecule microarray, 635 nm fluorescence, GSK3A, primary screen (AID 1103). Also: the record names both GSK3A and GSK3B. To be noted: fluorescence 635 nm, higher = more signal.
Assay [7] concerns the target Epidermal growth factor receptor (Homo sapiens) (UniProt P00533). Briefly: compounds binding epidermal growth factor receptor – biochemical, small-molecule microarray, 635 nm fluorescence, primary screen (AID 1104).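 Also: score merges 667 nm emission intensity with spot signal to noise over triplicate slides.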 To be noted: EGFR binding, higher = more signal.
Assay [8] addresses Follistatin-related protein 3 (Homo sapiens) (UniProt O95633). Briefly: compounds binding follistatin-related protein 3 – biochemical, small-molecule microarray, 635 nm fluorescence, primary screen (AID 1105).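 Also: score merges emission near 667 nm and signal to noise per printed spot across three slides.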 Conditions: FSTL3 binding, higher = more signal.
The target of assay [9] is Dickkopf-related protein 1 (Homo sapiens) (UniProt O94907). Briefly: small molecules binding DKK1 protein – biochemical, small-molecule microarray, 635 nm fluorescence scan, primary screen (AID 1106).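 Also: score merges emission near 667 nm with signal to noise over three replicate slides.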 Conditions: higher = more signal.
Assay [10] concerns Inhibin beta A chain (activin A). The experiment in a line: small molecules binding activin A – biochemical, small-molecule microarray, 635 nm fluorescence scan, primary screen (AID 1107).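 Also: mouse activin A protein probed at 4.33 µg/mL on printed slides; score merges bound-protein fluorescence near 667 nm with spot signal-to-noise.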 Conditions: INHBA, higher = more signal.
Assay [11] concerns Human papillomavirus type 1a protein E7 (residues 44-93). Briefly: small molecules binding HPV E7 44-93 – biochemical, small-molecule microarray, residues 44-93, 635 nm fluorescence, primary screen (AID 1108).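 Also: E7 fragment applied at 1 µg/mL in TBST for 1 h at 4 C; score combines spot fluorescence with its signal to noise ratio.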 To be noted: fluorescence 635 nm, higher = more signal.
A short description of assay [12]: hepatitis C replication reporter changes, two-sided – Huh7 cells, luciferase reporter, HCV replication inhibitor project, primary screen (AID 1109).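 Also: huh7 hepatoma cells harbouring a luciferase neomycin HCV replicon reporter; luciferase luminescence as measure of HCV replicon replication; test concentration not given here.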 To be noted: Huh7 HCV replicon luciferase reporter, 48 h; higher = more signal.
For assay [13], the target named is Left-right determination factor 2 (Homo sapiens) (UniProt O00292). The experiment in a line: small molecules binding LEFTY2 protein – biochemical, small-molecule microarray, 635 nm fluorescence scan, primary screen (AID 1110). Conditions: higher = more signal.
In assay [14] the target is Calmodulin-1 (Homo sapiens) (UniProt P0DP23). The experiment in a line: small molecules binding calmodulin-1 with EGTA – biochemical, small-molecule microarray, Cy5-labelled CALM1, profiling panel (AID 1111).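 Also: labelled calmodulin applied in Tris saline Tween buffer holding calcium plus EGTA and DTT.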 To be noted: Cy5-CALM1 binding fluorescence, higher = more signal.
The target is the same in assay [15]. The experiment in a line: small molecules binding Ca-loaded calmodulin-1 – biochemical, small-molecule microarray, Cy5-labelled CALM1, plus calcium, artefact control for SMM control-protein annotation, profiling panel (AID 1112).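 Also: score merges spot fluorescence with signal to noise from triplicate slides.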 Conditions: Cy5-CALM1 binding fluorescence, higher = more signal.
Assay [16] in a line: probe aWnt5a binding to arrayed compounds – biochemical, biotinylated probe, 635/667 nm fluorescence, primary screen (AID 1113).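 Also: score merges 667 nm fluorescence intensity with signal-to-noise per printed feature.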 Conditions: small-molecule microarray, higher = more signal.
Assay [17] in a line: probe aShh binding to arrayed compounds – biochemical, biotinylated probe, 635/667 nm fluorescence, primary screen (AID 1114).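 Also: probe is biotin-labelled aShh protein from a stem cell growth factor screen; measures binding of labelled protein to compounds printed on the slide; score merges feature fluorescence at 667 nm with signal-to-noise.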 Conditions: small-molecule microarray, higher = more signal.
A short description of assay [18]: probe aNog binding to arrayed compounds – biochemical, biotinylated probe, 635/667 nm fluorescence, primary screen (AID 1115).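 Also: probe is biotinylated aNog protein used at 0.15 µg/mL for 1 h at 4 C; z-score combines 667 nm fluorescence of each spot with its signal to noise.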 To be noted: small-molecule microarray, higher = more signal.
The target of assay [19] is Torsin-1A-interacting protein 1 (Homo sapiens) (UniProt Q5JTV8). The experiment in a line: compound microarray binding of lysate hLAP1 – cell lysate, small-molecule microarray, COS7 lysate, 635/667 nm fluorescence, primary screen (AID 1116). To be noted: 635 nm fluorescence, higher = more signal.
The target of assay [20] is Alpha-bungarotoxin (Bungarus multicinctus) (UniProt P60615). The experiment in a line: compounds binding labelled alpha-BTX control protein – biochemical, small-molecule microarray, Alexa647 label, 635/667 nm fluorescence, artefact control for SMM control protein annotation, profiling panel (AID 1117). Conditions: alpha-BTX-A647 binding fluorescence, higher = more signal.

Active and inactive are the calls of the source.

Chain of Epidermal growth factor receptor (Homo sapiens) (P00533 whole entry, looked up): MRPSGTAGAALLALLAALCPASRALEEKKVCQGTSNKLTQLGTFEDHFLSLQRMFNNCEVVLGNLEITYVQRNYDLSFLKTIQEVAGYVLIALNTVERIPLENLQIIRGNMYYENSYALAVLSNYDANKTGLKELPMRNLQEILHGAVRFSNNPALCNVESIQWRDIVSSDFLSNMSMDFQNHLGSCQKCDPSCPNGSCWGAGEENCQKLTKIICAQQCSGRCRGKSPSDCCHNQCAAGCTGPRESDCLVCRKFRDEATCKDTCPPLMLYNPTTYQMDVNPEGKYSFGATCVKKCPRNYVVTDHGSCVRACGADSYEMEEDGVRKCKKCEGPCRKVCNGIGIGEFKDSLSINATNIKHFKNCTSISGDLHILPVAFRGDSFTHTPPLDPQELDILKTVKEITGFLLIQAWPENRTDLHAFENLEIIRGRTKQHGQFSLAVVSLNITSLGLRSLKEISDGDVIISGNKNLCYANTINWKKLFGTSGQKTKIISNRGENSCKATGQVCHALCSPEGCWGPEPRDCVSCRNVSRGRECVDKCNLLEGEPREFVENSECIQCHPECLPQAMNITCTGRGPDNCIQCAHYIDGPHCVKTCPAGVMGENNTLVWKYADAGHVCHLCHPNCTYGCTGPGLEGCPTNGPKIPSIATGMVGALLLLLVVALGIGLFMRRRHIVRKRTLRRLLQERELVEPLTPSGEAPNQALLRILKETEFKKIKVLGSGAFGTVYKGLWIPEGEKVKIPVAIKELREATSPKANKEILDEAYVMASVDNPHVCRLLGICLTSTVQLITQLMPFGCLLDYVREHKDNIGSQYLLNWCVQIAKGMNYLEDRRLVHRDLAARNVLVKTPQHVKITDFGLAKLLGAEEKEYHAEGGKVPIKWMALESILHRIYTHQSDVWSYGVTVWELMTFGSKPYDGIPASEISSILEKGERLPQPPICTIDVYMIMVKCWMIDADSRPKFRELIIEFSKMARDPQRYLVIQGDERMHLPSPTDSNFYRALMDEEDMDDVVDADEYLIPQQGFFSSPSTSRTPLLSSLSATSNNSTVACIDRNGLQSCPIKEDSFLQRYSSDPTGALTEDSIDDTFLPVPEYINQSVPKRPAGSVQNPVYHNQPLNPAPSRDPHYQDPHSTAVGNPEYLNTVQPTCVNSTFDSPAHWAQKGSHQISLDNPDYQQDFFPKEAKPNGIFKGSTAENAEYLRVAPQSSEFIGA
Chain of Alpha-bungarotoxin (Bungarus multicinctus) (P60615 whole entry, looked up): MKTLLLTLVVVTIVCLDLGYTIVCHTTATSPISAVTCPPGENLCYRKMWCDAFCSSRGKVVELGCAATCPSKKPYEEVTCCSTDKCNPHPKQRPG
Chain of Left-right determination factor 2 (Homo sapiens) (O00292 whole entry, looked up): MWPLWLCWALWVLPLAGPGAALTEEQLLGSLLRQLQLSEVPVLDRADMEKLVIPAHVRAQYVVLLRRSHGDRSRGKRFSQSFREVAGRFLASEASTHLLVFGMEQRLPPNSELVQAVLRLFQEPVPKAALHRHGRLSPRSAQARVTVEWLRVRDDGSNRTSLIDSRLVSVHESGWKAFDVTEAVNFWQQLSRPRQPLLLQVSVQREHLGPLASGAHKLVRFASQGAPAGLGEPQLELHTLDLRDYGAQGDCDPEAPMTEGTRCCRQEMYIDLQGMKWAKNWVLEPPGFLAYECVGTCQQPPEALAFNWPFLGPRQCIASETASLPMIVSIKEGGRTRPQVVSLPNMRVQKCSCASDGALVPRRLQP
Chain of Torsin-1A-interacting protein 1 (Homo sapiens) (Q5JTV8 whole entry, looked up): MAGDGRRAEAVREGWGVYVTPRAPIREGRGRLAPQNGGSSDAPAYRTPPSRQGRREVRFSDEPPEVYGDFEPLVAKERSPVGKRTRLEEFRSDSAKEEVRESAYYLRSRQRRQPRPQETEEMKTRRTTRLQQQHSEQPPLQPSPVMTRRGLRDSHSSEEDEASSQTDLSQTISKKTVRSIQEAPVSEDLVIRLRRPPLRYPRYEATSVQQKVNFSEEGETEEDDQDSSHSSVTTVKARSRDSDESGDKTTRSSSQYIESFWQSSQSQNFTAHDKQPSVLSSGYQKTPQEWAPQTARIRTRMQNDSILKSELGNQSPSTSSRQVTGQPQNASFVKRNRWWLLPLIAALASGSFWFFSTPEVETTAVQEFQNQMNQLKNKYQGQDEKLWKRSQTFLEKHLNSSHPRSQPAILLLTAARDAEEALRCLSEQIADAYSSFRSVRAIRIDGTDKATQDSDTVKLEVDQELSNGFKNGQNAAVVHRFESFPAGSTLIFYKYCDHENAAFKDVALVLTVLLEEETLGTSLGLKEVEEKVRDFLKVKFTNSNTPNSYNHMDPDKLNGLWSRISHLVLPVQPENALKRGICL
Chain of Fibroblast growth factor 10 (Homo sapiens) (O15520 whole entry, looked up): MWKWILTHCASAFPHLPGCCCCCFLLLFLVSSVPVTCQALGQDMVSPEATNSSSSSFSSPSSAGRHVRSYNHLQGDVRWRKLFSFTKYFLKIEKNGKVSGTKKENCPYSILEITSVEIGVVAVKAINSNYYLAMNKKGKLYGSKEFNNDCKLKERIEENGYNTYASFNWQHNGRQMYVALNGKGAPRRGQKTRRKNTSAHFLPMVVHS
Chain of Dickkopf-related protein 1 (Homo sapiens) (O94907 whole entry, looked up): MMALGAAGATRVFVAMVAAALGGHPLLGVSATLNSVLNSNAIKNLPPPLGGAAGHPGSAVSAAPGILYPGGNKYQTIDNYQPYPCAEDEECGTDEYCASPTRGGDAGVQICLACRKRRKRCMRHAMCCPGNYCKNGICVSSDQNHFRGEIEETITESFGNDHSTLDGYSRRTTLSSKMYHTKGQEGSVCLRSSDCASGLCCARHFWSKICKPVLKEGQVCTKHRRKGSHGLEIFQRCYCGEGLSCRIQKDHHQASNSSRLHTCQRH
Chain of Follistatin-related protein 3 (Homo sapiens) (O95633 whole entry, looked up): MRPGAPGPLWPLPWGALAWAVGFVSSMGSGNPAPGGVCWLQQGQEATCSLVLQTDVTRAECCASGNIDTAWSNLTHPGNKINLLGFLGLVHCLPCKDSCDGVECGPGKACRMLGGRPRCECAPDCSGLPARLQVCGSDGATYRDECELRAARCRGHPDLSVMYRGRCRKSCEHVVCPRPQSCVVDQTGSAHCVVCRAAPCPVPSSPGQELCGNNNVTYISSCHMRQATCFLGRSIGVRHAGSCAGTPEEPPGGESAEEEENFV

Turning to `COC(=O)C[C@H]1O[C@]2(C(=O)N(C)c3ccccc32)[C@@H](C)[C@@H]1[Si](C)(C)c1ccc(C)cc1`, the composite z-score was 0.486 in [1]; -0.276 in [2]; -0.203 in [3]; 0.749 in [5]; 0.96 in assay [6]; 0.41 in assay [7]. In addition, the composite z-score in [8] is 0.958; in assay [9], 0.501; in assay [10], 0.0223; in assay [11] it was 1.15; in [13], 0.375; in [14] it was 0.196. The composite z-score is -0.0787 in assay [15]; -0.136 in assay [16]; -0.393 in assay [17]; -0.121 in [18]; 0.346 in assay [19]; 0.638 in assay [20]. Also, the results for the z-score in assay [4] and in [12] were -0.283 (inactive) and -2.92, respectively.

`COc1ccc(C#Cc2ccc3c(c2)[C@]2(C(=O)N3)[C@H](C(=O)N3CCc4cc(OC)c(OC)cc4C3)[C@H]3C(=O)O[C@H](c4ccccc4)[C@H](c4ccccc4)N3[C@@H]2c2ccc(O)cc2)cc1`: the composite z-score in [1] was 0.822; in [2], -0.29; in [3], -0.178; in assay [5] it was 0.851; in assay [6], 1.29; in assay [7], 0.537. For the same molecule, the composite z-score was 0.957 in assay [8]; 0.513 in assay [9]; -0.214 in [10]; 1.38 in assay [11]; 0.388 in assay [13]; 1.22 in assay [14]. The composite z-score in assay [15] is 0.06; in assay [16], -0.122; in [17], -0.0243; in assay [18] it was 0.272; in assay [19], 0.0204; in assay [20], 1.04. In addition, the z-score was -0.00287 (inactive) in [4] and -1.21 in assay [12].

For the molecule `COC(=O)Cn1c(C(=O)N2CCCC2)cc2c1C[C@H]1CN(C(=O)c3ccccc3)[C@@](Cc3ccc(F)cc3)(C(=O)OC)[C@@H]21`, the composite z-score in [1] is 0.643; in [2], 0.222; in [3] it was -0.0982; in assay [5], -0.134; in [6] it was -0.576; in assay [7], 0.588. Further, the composite z-score is 0.412 in [8]; -0.181 in [9]; 0.675 in assay [10]; -0.137 in assay [11]; -0.0715 in assay [13]; 1.15 in [14]. The composite z-score in assay [15] is 0.153; in assay [16] it was -0.0405; in assay [17], -0.0738; in [18] it was -0.298; in assay [19], 0.943; in assay [20], -0.155. The z-score in assay [4] is -1.13 (inactive); in [12] it was -1.32.

As for `O=C1O[C@@H](c2ccccc2)[C@@H](c2ccccc2)N2[C@@H](c3ccc(O)cc3)[C@]3(C(=O)Nc4ccc(C#CCCO)cc43)[C@@H](C(=O)Nc3nc4ccccc4s3)[C@H]12`, the composite z-score in assay [1] turned out to be 0.94; in assay [2] it was 0.0179; in assay [3], 0.376; in assay [5] it was 1.17; in assay [6], 1.13; in assay [7], 0.214. Besides, the composite z-score in assay [8] was 0.545; in [9] it was -0.17; in [10], 0.0507; in assay [11] it was 1.23; in [13], 0.173; in assay [14] it was 0.289. Besides, the composite z-score is -0.331 in [15]; -0.0405 in [16]; 0.108 in assay [17]; 0.128 in [18]; 1.2 in [19]; 1.66 in assay [20]. Also, the z-score is 0.344 (inactive) in assay [4] and -0.0469 in assay [12].

`CCOC(=O)C[C@H]1[C@H](OC(=O)c2ccc(-c3ccccc3)cc2)[C@@H](NC(=O)C2CCCCC2)c2cc(OCCCO)ccc2N1C(=O)c1ccccc1`: the composite z-score in [1] is 0.3; in assay [2], -0.141; in assay [3] it was -0.464; in assay [5], 0.616; in [6], 0.258; in [7] it was 0.0979. The composite z-score turned out to be 0.584 in assay [8]; 0.237 in assay [9]; 0.117 in assay [10]; 0.959 in assay [11]; 0.365 in assay [13]; 0.413 in assay [14]. In addition, the composite z-score in [15] is -0.0071; in assay [16], -0.0822; in assay [17], -0.123; in assay [18], -0.232; in [19] it was -0.241; in assay [20] it was 0.0785. Further, the z-score in assay [4] was -0.0213 (inactive); in assay [12], -1.84.
